Bioassay records (PubChem BioAssay)
Hits are enriched below; roughly 5.8% of the tested compounds scored in any of these assays.
TRPV1 potentiator: potentiators of human vanilloid receptor 1 (TRPV1); Q8NER1; TRPV1-expressing cells, Fluo-8 calcium influx, capsaicin EC20 potentiation; potentiation, % at 8.33 µM; 320,000 tested, 0.02% active; AID 540277; in the data active = potentiation above about 80%; inconclusive = between about 30% and that limit; also: 0% is about no effect
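Cells expressing TRPV1 were dye-loaded with Fluo-8 and read kinetically: 10 s baseline, 3 min after compound (agonist portion), then 2 min after EC20 capsaicin (allosteric enhancer portion). Calcium-bound dye fluorescence at 480/520 nm.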
uPA generation: cell surface uPA generation inhibition | AID 540303 | cell surface uPA generation assay, qHTS | 330,000 tested, 0.31% active | Potency, µM (doses to about 38.3 µM), without a hit: at the top dose activity change, negative = inhibition, usual class: inhibitors; active = well fitted inhibition curve with a large enough effect; inconclusive = small, poorly fitted or top-dose-only effect; inactive = no such curve, though single readings can be large or run the other way; tested in mouse RAW 264.7 cells; also: potency is read from the fitted curve at half-maximal effect; % is scaled to controls: 0 for no effect and ±100 for the full control effect; nearly all actives have a fitted effect of over 55% in size
VP16 counter: counter-screen for ROR gamma inhibitors: Gal4-VP16 reporter; Potency, µM (doses to about 53.6 µM), without a hit: at the highest dose activity, negative = inhibition, actives largely listed as inhibitors; 310,000 tested, 3.5% active; Drosophila S2 Gal4-VP16 UAS-luciferase, luminescence, 20 h; AID 2546;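 also: Gal4-VP16 expression switched on by copper sulfate through the metallothionein promoter; potency is read from the fitted curve at half-maximal effect; % is scaled to controls: 0 for no effect and ±100 for the full control effect; nearly all actives have a fitted effect of over 50% in size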
TRPV1 agonist: agonists of human vanilloid receptor 1 (TRPV1). TRPV1-expressing cells, Fluo-8 calcium influx, agonist mode. 320,000 tested, 0.19% active. AID 540275. activation, % at 8.33 µM. Q8NER1; in the data active = activation above about 80%; inconclusive = between about 30% and that limit; also: 0% is about no effect
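Fluo-8 calcium influx in TRPV1-expressing cells, kinetic read (ex 480/em 520 nm). Compound added and read 3 min for agonist activity, followed by capsaicin at EC20 final and 2 min further read for enhancement.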
RORgamma inh: ROR gamma (mouse) transcription inhibition | P51450 | Potency, µM (titrated, usually from 53.6 µM), without a hit: at the highest dose activity change, negative = inhibition, usual class: inhibitors | Drosophila S2 Gal4-RORgamma UAS-luciferase reporter, 20 h | 310,000 tested, 5.4% active; also: potency is read from the fitted curve at half-maximal effect; % is scaled to controls: 0 for no effect and ±100 for the full control effect; nearly all actives have a fitted effect of over 60% in size
Target sequence (P51450 whole entry, looked up, the tested form may be a part): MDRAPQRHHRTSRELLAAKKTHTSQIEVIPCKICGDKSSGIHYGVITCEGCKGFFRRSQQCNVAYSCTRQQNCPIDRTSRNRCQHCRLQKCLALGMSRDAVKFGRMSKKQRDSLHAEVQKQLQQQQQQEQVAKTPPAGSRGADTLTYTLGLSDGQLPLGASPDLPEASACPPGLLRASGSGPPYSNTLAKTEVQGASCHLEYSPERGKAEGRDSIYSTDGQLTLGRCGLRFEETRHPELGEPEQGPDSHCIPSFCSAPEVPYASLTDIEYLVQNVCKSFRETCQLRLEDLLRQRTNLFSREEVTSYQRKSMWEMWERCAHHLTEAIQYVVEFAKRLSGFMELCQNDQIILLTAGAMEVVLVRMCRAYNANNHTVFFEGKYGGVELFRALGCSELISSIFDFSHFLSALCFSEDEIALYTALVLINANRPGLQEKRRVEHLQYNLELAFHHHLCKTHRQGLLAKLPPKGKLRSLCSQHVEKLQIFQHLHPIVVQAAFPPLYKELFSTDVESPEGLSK
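Luminescence from a UAS-regulated Photinus luciferase reporter in stably transfected Drosophila Schneider cells is measured; decreased signal marks ROR gamma inhibition. Fusion expression is induced by 700 uM copper sulfate for 20 hr.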
Numbers without * were called inactive; [ ] = dose if it differs, or a comment. Unless noted, calls follow the shape of the dose curve; as a rule, active = well fitted curve in the direction sought with a large enough effect; inconclusive = small, poorly fitted or top-dose-only effect, or another doubt; inactive = no such curve, though single readings can be large; an effect the other way counts as inactive or inconclusive.

How did Cc1cccc(CSc2nc3c(cc2C#N)CCC3)c1 do in these assays?
TRPV1 potentiator: -2.2; uPA generation: 3.5%; VP16 counter: 3.1%; TRPV1 agonist: 1.4; RORgamma inh: inconclusive

Results for COC(=O)C1C(OC)=CC(=O)C2CCCCC21 (configuration not stated) ?
uPA generation: -5.0%

What do the screens show for `CCn1c(-c2csc(-c3ccc(Cl)cc3)n2)n[nH]c1=S`?
TRPV1 potentiator: -6.9; uPA generation: 1.5%; VP16 counter: inconclusive; TRPV1 agonist: 7.2; RORgamma inh: 1.26µM*

What do the screens show for `O=C(CCN1C(=O)C2C3C=CC(C4CC34)C2C1=O)Oc1ccc(Br)cc1` (configuration not stated)?
TRPV1 potentiator: -4.1; uPA generation: 3.4%; VP16 counter: -3.6%; TRPV1 agonist: -0.6; RORgamma inh: 1.2%

What do the screens show for `CCN1CCN(CC(=O)Nc2ccc(Cl)c(S(=O)(=O)N(C)C)c2)CC1`?
TRPV1 potentiator: 1.3; uPA generation: 7.5%; VP16 counter: inconclusive; TRPV1 agonist: -2.4; RORgamma inh: inconclusive

Results for CCCCCC(=O)NNC1=NCC(Cc2cccc(Cl)c2)S1 (configuration not stated) ?
TRPV1 potentiator: 25.3; uPA generation: 1.6%; VP16 counter: 5.01µM*; TRPV1 agonist: 2.4; RORgamma inh: 0.794µM*

Results for CSc1nsc(NC(=O)Cc2ccccc2)n1 ?
TRPV1 potentiator: -9.1; uPA generation: 2.2%; VP16 counter: 7.08µM*; TRPV1 agonist: 12.7; RORgamma inh: inconclusive

What do the screens show for `CCOc1cc(/C=N/NC(=O)c2ccccc2-n2cccc2)ccc1O`?
TRPV1 potentiator: 4.6; uPA generation: 11.2µM*; TRPV1 agonist: 0.4

What do the screens show for `COc1ccc(N2C(=O)CC(Sc3nc4ccccc4s3)C2=O)cc1OC` (configuration not stated)?
TRPV1 potentiator: 5.0; uPA generation: -26.3%; VP16 counter: 5.62µM*; TRPV1 agonist: 2.1; RORgamma inh: 6.31µM*

Results for COC(=O)[C@@]1(C)[C@H]2C(=O)N(C)C(=O)[C@H]2[C@H]2CN=C(SCc3ccc(C#N)cc3)N21 ?
uPA generation: 0.7%

What do the screens show for `C=C(C)CNC(=S)NNC(=O)CCn1c2ccccc2c2ccccc21`?
TRPV1 potentiator: 0.7; uPA generation: -1.5%; VP16 counter: inconclusive; TRPV1 agonist: 4.4; RORgamma inh: 7.08µM*

Results for O=C(c1ccc(CS(=O)(=O)Cc2ccccc2)cc1)N1CCCCC1 ?
TRPV1 potentiator: 6.2; uPA generation: -7.2%; VP16 counter: -2.9%; TRPV1 agonist: -4.7; RORgamma inh: 22.2%

How did CC(C)Cn1c(-c2ccncc2)n[nH]c1=S do in these assays?
TRPV1 potentiator: -9.3; uPA generation: -2.4%; VP16 counter: 0.2%; TRPV1 agonist: -0.1; RORgamma inh: inconclusive

What do the screens show for `COc1ccc2c(CCNC(N)=S)c[nH]c2c1`?
TRPV1 potentiator: -1.2; uPA generation: 7.8%; VP16 counter: -2.0%; TRPV1 agonist: 6.9; RORgamma inh: -26.7%

What do the screens show for `CC(=O)N=c1sc2nc3ccccc3nc2n1N(C(C)=O)C(C)=O`?
TRPV1 potentiator: 2.0; uPA generation: -0.3%; VP16 counter: inconclusive; TRPV1 agonist: -0.9; RORgamma inh: 10µM*

How did COc1ccc(CCC(=O)NNC(=S)NCc2ccc(F)cc2)cc1 do in these assays?
TRPV1 potentiator: 3.0; uPA generation: 18.4%; VP16 counter: -18.7%; TRPV1 agonist: 6.7; RORgamma inh: 7.94µM*

How did COc1ccc(C(=O)/C=C/Nc2cc(C)ccn2)cc1 do in these assays?
TRPV1 potentiator: -14.7; uPA generation: -12.7%; VP16 counter: inconclusive; TRPV1 agonist: 23.8; RORgamma inh: 0.199µM*

How did COc1ccc(C(=O)NC(=S)N(C)C2CCCCC2)cc1Br do in these assays?
TRPV1 potentiator: -6.1; uPA generation: inconclusive; VP16 counter: 0.708µM*; TRPV1 agonist: inconclusive; RORgamma inh: 0.708µM*

How did CC(C)n1c(CN(C)c2ccccc2)nc2ccccc21 do in these assays?
TRPV1 potentiator: -3.0; uPA generation: 3.7%; TRPV1 agonist: 14.8

Results for Cc1ccc(S(=O)(=O)Oc2ccccc2/C=N/NC(=O)c2c(Cl)cnn2C)cc1 ?
TRPV1 potentiator: -8.6; uPA generation: -2.1%; VP16 counter: inconclusive; TRPV1 agonist: 16.8; RORgamma inh: 3.16µM*

Results for Cc1ccc(C)c(/C=N/NC(=S)NC(C)C)c1 ?
TRPV1 potentiator: -2.8; uPA generation: -9.1%; VP16 counter: 3.16µM*; TRPV1 agonist: 1.4; RORgamma inh: 2.24µM*

How did COc1ccccc1-c1c(C)nn2c(N3CCCCCC3)cc(C)nc12 do in these assays?
TRPV1 potentiator: -6.3; uPA generation: -28.3%; VP16 counter: 20µM*; TRPV1 agonist: 25.5; RORgamma inh: 15.8µM*

How did CCN(CC)S(=O)(=O)c1cccc(C(=O)N/N=C(\C)c2ccc(O)cc2O)c1 do in these assays?
TRPV1 potentiator: -0.5; uPA generation: -8.3%; VP16 counter: 6.5%; TRPV1 agonist: 1.7; RORgamma inh: 12.6µM*

How did O=[N+]([O-])c1ccccc1C=NNC(=S)NN=Cc1ccccc1[N+](=O)[O-] do in these assays?
uPA generation: -10.0%

How did CC(CCCC(C)(C)O)NC(=O)c1cc(COc2ccc3ncccc3c2)on1 (configuration not stated) do in these assays?
TRPV1 potentiator: 6.1; uPA generation: -4.0%; VP16 counter: 5.62µM*; TRPV1 agonist: 1.9; RORgamma inh: 7.94µM*

How did C/C(Cn1nc([N+](=O)[O-])cc1C)=N\NC(=O)c1ccc(O)cc1O do in these assays?
TRPV1 potentiator: -14.2; uPA generation: -0.5%; VP16 counter: 14.1µM*; TRPV1 agonist: inconclusive; RORgamma inh: 1.58µM*

How did O=C(CN(c1ccccc1)S(=O)(=O)c1ccc(Cl)cc1)Nc1cccnc1 do in these assays?
TRPV1 potentiator: -12.4; uPA generation: 0.8%; VP16 counter: -0.8%; TRPV1 agonist: inconclusive; RORgamma inh: 13.7%

What do the screens show for `COc1ccc(NC(=O)c2ccc3ccccc3c2)cc1`?
TRPV1 potentiator: -14.2; uPA generation: -26.9%; VP16 counter: -1.8%; TRPV1 agonist: inconclusive; RORgamma inh: -32.7%

How did COc1cccc(-c2cncnc2NCc2cccc(C)c2)c1 do in these assays?
VP16 counter: -2.3%; RORgamma inh: -27.3%

What do the screens show for `COc1cccc(/C=N/n2c(C3CCCCC3)n[nH]c2=S)c1OC`?
TRPV1 potentiator: -1.4; uPA generation: -7.4%; VP16 counter: 7.08µM*; TRPV1 agonist: 27.7; RORgamma inh: 3.16µM*
